In PubChem BioAssay (Tox21):
Results filed as inconclusive are left out. Active and inactive are the calls of the source. Unless noted, calls come from the whole dose curve; as a rule, active = well fitted curve in the direction sought with a large enough effect in the repeat runs; inconclusive = weak or mixed curves; inactive = no such curve, though single readings can be large; an effect the other way counts as inactive or inconclusive.

Assays:
[1] = qHTS RealTime-Glo MT Cell Viability Assay in HEK293 cells - 24 hour (AID 1224886); note: top concentration of the series differs between compounds; nearly all actives have a fitted effect of over 50% in size
Method in brief: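 Nonlytic real-time viability readout: viable cells convert prosubstrate to NanoLuc substrate, giving luminescence proportional to live cell number. HEK293, 600 cells/well, compound added after 5 h, continuous culture at 37 C.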

[2] = qHTS RealTime-Glo MT Cell Viability Assay in HEK293 cells - 8 hour (AID 1224887); note: top concentration of the series differs between compounds; nearly all actives have a fitted effect of over 50% in size
Method in brief: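 Tox21 screen in HEK293 using RealTime-Glo MT chemistry, with cells and reagent co-dispensed. Luminescence proportional to viable cell number was captured at intervals during 40 h compound exposure at 37 C.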

[3] = A CellTox Green Cytotoxicity Assay to monitor cytotoxicity in HEK293 cells - 16 hour (AID 1224888); note: nearly all actives have a fitted effect of over 35% in size
Method in brief: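 Seeding of HEK293 cells together with cytotoxicity dye preceded a 5 h incubation at 37 C/5% CO2. Test compounds in DMSO were then added and fluorescence monitored across 40 h.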

[4] = qHTS RealTime-Glo MT Cell Viability Assay in HepG2 cells - 0 hour (AID 1224889); note: nearly all actives have a fitted effect of over 50% in size
Method in brief: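 Luminescence read-out: viable HepG2 cells reduce a prosubstrate to a NanoLuc substrate, giving a signal proportional to live cell number. Reads taken at 0, 8, 16, 24, 32 and 40 h of compound exposure at 37 C.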

[5] = A CellTox Green Cytotoxicity Assay to monitor cytotoxicity in HepG2 cells - 8 hour (AID 1224890); note: nearly all actives have a fitted effect of over 45% in size
Method in brief: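 Nonlytic assay: viable cells exclude the dye, so fluorescence scales with cell death. HepG2 at 600 cells/well, compounds added after 5 h, signal read across 40 h.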

[6] = qHTS assay to identify small molecule antagonists of the estrogen receptor alpha (ER-alpha) signaling pathway using the BG1 cell line in the presence of 0.1 nM 17-beta-estradiol - cell viability counter screen (AID 1259241); note: nearly all actives have a fitted effect of over 40% in size
Method in brief: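 VM7Luc4E2, 4,000 cells/well, phenol red-free medium + 10% charcoal-stripped FBS; 24 hr plating; cpd + 0.1 nM E2 final, 22 hr 37C/5% CO2; CellTiter-Fluor 30 min, fluorescence.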

[7] = qHTS assay to identify small molecule antagonists of the androgen receptor (AR) signaling pathway using the MDA cell line in the presence of 0.5 nM R1881 - cell viability counter screen (AID 1259242); note: nearly all actives have a fitted effect of over 45% in size
Method in brief: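 R1881 at 0.5 nM final stimulated MDA-kb2 cells during 16 hr compound treatment at 37C. Cytotoxicity read: CellTiter-Fluor fluorescence after 30 min.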

[8] = target: Estrogen receptor (Homo sapiens) (UniProt P03372); test: qHTS assay to identify small molecule antagonists of the estrogen receptor alpha (ER-alpha) signaling pathway using the BG1 cell line in the presence of 0.1 nM 17-beta-estradiol (AID 1259244); note: nearly all actives have a fitted effect of over 50% in size
Method in brief: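 VM7Luc4E2; 4xERE-luciferase; 0.1 nM E2 final; 22 h co-incubation, 37C; ONE-Glo luminescence after 30 min at room temperature.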

[9] = qHTS assay to identify small molecule HDAC inhibitors (AID 1259364);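 note: wild-type HCT-116 cells with endogenous class I/II HDAC activity; top concentration of the series differs between compounds; nearly all actives have a fitted effect of over 45% in size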
Method in brief: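 Relative class I and II HDAC activity is taken from the luminogenic signal in HCT-116 cells, with compound exposure 2 hr and reagent development 30 min at room temperature.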

[10] = qHTS assay to identify small molecule HDAC inhibitors - cell viability counter screen (AID 1259365)
Method in brief: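 Luminescence from CellTiter-Glo, developed 30min at room temperature, reports viability of wild-type HCT-116 cells treated 2hr with compounds at 37 C and 5% CO2 after overnight plating.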

[11] = qHTS assay to identify small molecule antagonists of the sonic hedgehog signaling (Shh) pathway - cell viability counter screen (AID 1259367); note: nearly all actives have a fitted effect of over 55% in size
Method in brief: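 NIH/3T3-derived Gli1-Luc reporter cells (2,000 per well) rested 4 hr at 37 C, then received DMSO compounds plus conditioned medium. After 23 hr of treatment, CellTiter-Fluor was added for 1 hr at 37C and fluorescence read.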

[12] = qHTS assay to identify small molecule agonists of the sonic hedgehog signaling (Shh) pathway (AID 1259368; calls by dose curve;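 note: NIH/3T3-derived 3T3Gli1-Luc cells carrying a stable Gli1-driven firefly luciferase reporter; series mostly up to about 92 µM; nearly all actives have a fitted effect of over 15% in size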)
Method in brief: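 Mouse fibroblast (NIH/3T3) reporter cells with stably integrated Gli1-Luc were treated 24 hr with compound; firefly luciferase luminescence served as the read-out.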

[13] = qHTS assay to identify small molecule antagonists of the sonic hedgehog signaling (Shh) pathway (AID 1259369; calls by dose curve; note: nearly all actives have a fitted effect of over 45% in size)
Method in brief: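 Conditioned medium drives Shh signalling in 3T3Gli1-Luc cells; compounds in DMSO co-applied, 24hr at 37 C, then luciferase luminescence.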

[14] = target: Estrogen receptor beta (Homo sapiens) (UniProt Q92731); test: qHTS assay to identify small molecule agonists of the estrogen receptor beta (ER-beta) signaling pathway (AID 1259377; active = well fitted activation curve with a large enough effect in the signal ratio in the repeat runs, not every such curve was filed as active; the % refers to the signal ratio)
Method in brief: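 HEK293T ER-beta-UAS-bla; 2% charcoal-stripped FBS; cells pre-incubated 6 hr, compound 16 hr, 37C/5% CO2; LiveBLAzer B/G FRET substrate 2 h RT; fluorescence intensity read.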

[15] = qHTS assay to identify small molecule agonists of the estrogen receptor beta (ER-beta) signaling pathway - cell viability counter screen (AID 1259380); note: nearly all actives have a fitted effect of over 30% in size
Method in brief: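 Cells used were ER-beta-UAS-bla HEK293T in medium with 2% charcoal-stripped FBS. They were treated for 16 hr at 37C. Viability came from CellTiter-Glo luminescence.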

[16] = qHTS assay to identify small molecule agonists of the sonic hedgehog signaling (Shh) pathway - cell viability counter screen (AID 1259366); note: nearly all actives have a fitted effect of over 50% in size
Method in brief: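 Cytotoxicity counter screen run in the same wells as the Shh reporter assay. NIH/3T3 cells carrying a Gli1 response element–driven luciferase were treated with DMSO-dissolved compounds for 24hr, and live-cell protease activity was measured with CellTiter-Fluor.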

[17] = target: Estrogen receptor beta (Homo sapiens) (UniProt Q92731); test: qHTS assay to identify small molecule antagonists of the estrogen receptor beta (ER-beta) signaling pathway (AID 1259378; active = well fitted inhibition curve with a large enough effect in the signal ratio in the repeat runs, not every such curve was filed as active; the % refers to the signal ratio)
Method in brief: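 ER-beta-UAS-bla HEK293T (GripTite) cells in 2% charcoal-stripped FBS medium were preincubated 6 hr at 37C, dosed with compound, then stimulated with 1 nM E2 (final) for 16 hr; beta-lactamase reporter read by B/G FRET fluorescence after 2 hr substrate loading.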

[18] = qHTS assay to identify small molecule agonists of the androgen receptor (AR) signaling pathway in the presence of an antagonist - cell viability counter screen (AID 1259379);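 note: MDA-kb2 human breast cancer cells carrying an MMTV luciferase reporter; series mostly up to about 92 µM; nearly all actives have a fitted effect of over 25% in size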
Method in brief: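 A CellTiter-Fluor read-out measured viability of MDA-kb2 reporter cells (MMTV promoter with AR and GR response elements). Treatment: nilutamide 3.0uM final with compounds at 15 concentrations, 16 hr, 37C, 0% CO2.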

[19] = qHTS assay to identify small molecule phospholipidosis (PLD) inducers (AID 1259344; active = well fitted curve in the direction sought with a large enough effect; an effect the other way counts as inactive or inconclusive)
Method in brief: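 HepG2 cells on collagen I, attached 4 h at 37 C, were co-treated with compound and LipidTOX Red dye for 24 h at 37 C, then fixed with paraformaldehyde plus Hoechst 33342 and imaged by high-content microscopy for phospholipid accumulation.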
% is set by controls: 0 for no effect and ±100 for the full control effect.

Sequence of Estrogen receptor beta (Homo sapiens) (Q92731 whole entry, looked up): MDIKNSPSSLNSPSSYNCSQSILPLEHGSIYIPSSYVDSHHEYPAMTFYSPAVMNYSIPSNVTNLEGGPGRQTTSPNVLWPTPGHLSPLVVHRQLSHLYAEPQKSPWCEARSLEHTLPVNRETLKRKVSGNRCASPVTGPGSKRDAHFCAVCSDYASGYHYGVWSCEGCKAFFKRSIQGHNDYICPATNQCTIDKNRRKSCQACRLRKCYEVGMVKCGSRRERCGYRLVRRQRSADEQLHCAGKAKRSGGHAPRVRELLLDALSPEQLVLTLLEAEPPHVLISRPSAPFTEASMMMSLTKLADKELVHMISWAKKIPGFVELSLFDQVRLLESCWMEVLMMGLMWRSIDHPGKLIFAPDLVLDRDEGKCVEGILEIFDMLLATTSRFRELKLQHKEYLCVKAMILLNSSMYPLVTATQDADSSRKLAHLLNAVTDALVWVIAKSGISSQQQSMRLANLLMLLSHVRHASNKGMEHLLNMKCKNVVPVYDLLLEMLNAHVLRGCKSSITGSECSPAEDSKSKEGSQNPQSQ
Sequence of Estrogen receptor (Homo sapiens) (P03372 whole entry, looked up): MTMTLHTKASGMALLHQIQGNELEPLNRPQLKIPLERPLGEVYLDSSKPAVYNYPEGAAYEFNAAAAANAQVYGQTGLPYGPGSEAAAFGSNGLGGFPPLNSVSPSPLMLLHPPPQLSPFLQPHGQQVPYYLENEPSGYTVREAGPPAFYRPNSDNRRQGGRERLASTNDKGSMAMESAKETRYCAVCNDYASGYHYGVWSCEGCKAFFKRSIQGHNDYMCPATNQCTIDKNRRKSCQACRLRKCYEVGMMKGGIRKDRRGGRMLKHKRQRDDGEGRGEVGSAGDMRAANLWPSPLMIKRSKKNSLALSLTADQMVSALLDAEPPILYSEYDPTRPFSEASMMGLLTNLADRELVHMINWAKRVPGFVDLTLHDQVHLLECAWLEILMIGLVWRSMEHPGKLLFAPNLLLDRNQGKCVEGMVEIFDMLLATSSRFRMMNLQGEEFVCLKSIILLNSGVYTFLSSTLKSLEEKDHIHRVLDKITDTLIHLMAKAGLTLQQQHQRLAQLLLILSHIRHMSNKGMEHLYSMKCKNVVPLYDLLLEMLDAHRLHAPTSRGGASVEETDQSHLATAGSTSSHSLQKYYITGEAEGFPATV

C=CCN1C[C@H](C(=O)N(CCCN(C)C)C(=O)NCC)C[C@@H]2c3cccc4[nH]cc(c34)C[C@H]21
inactive: Potency [1] | Potency [2] | Potency [3] | Potency [4] | Potency [5] | outcome [6] | outcome [7] | outcome [8] | Potency [9] | outcome [10] | outcome [11] | outcome [12] | Potency [13] | Potency [14] | outcome [15]

CCCCOCCOC(=O)COc1ccc(Cl)cc1Cl
inactive: Potency [1] | Potency [2] | Potency [3] | Potency [4] | Potency [5] | outcome [6] | outcome [7] | outcome [8] | Potency [9] | outcome [10] | outcome [16] | outcome [11] | outcome [12] | Potency [13] | Potency [17] | outcome [18] | outcome [15]

C[C@@H](O)C(=O)O
inactive: Potency [1] | Potency [2] | Potency [3] | Potency [4] | Potency [5] | outcome [6] | outcome [7] | outcome [8] | Potency [9] | outcome [10] | outcome [16] | outcome [11] | outcome [12] | Potency [13] | outcome [18] | outcome [15]

CC1(C)Cc2cccc(N)c2O1
inactive: Potency [1] | Potency [2] | Potency [3] | Potency [4] | Potency [5] | outcome [6] | outcome [7] | outcome [8] | Potency [9] | outcome [10] | outcome [16] | outcome [11] | outcome [12] | Potency [13] | outcome [18]

CCCC(CC)c1ccccc1 (stereo not drawn)
inactive: Potency [1] | Potency [2] | Potency [3] | Potency [4] | Potency [5] | outcome [6] | outcome [7] | outcome [8] | Potency [9] | outcome [16] | outcome [11] | outcome [12] | Potency [13] | Potency [14] | Potency [17] | outcome [18]

Cc1cc(-c2ccccc2)nnc1NCCN1CCOCC1
inactive: Potency [1] | Potency [2] | Potency [3] | Potency [4] | Potency [5] | outcome [6] | outcome [7] | outcome [8] | Potency [9] | outcome [10] | outcome [16] | outcome [11] | outcome [12] | Potency [13] | outcome [18] | outcome [15]

CC(=O)C1C(=O)C=C(C)OC1=O (stereo not drawn)
inactive: Potency [1] | Potency [2] | Potency [3] | Potency [4] | Potency [5] | outcome [6] | outcome [7] | outcome [8] | Potency [9] | outcome [10] | outcome [16] | outcome [11] | outcome [12] | Potency [13] | Potency [17] | outcome [18]

CC(=O)CCC1=C(C)CCCC1(C)C
inactive: Potency [1] | Potency [2] | Potency [3] | Potency [4] | Potency [5] | outcome [6] | outcome [7] | outcome [8] | Potency [9] | outcome [10] | outcome [16] | outcome [12] | Potency [14] | Potency [17] | outcome [18] | outcome [15]

CNCCS(=O)(=O)O
inactive: Potency [1] | Potency [2] | Potency [3] | Potency [4] | Potency [5] | outcome [6] | outcome [7] | Potency [9] | outcome [10] | outcome [16] | outcome [11] | outcome [12] | Potency [13] | outcome [18] | outcome [15]

Cc1cccc(Cl)c1
inactive: Potency [1] | Potency [2] | Potency [3] | Potency [4] | Potency [5] | outcome [6] | outcome [7] | Potency [9] | outcome [10] | outcome [16] | outcome [11] | outcome [12] | Potency [13] | Potency [14] | Potency [17] | outcome [18] | outcome [15]

Cc1ccc(C)c([N+](=O)[O-])c1
inactive: Potency [1] | Potency [2] | Potency [3] | Potency [4] | Potency [5] | outcome [6] | outcome [7] | Potency [9] | outcome [10] | outcome [16] | outcome [11] | outcome [12] | Potency [13] | Potency [14] | Potency [17] | outcome [18] | outcome [15]

CCn1cc(C(=O)O)c(=O)c2cnc(N3CCCC3)nc21
inactive: activity change, negative = cytotoxicity [1] 7.35% [at 6.97 µM] | activity change, negative = cytotoxicity [2] 10.5% [at 6.97 µM] | activity change [3] 2.01% [at 6.97 µM, hits give high values] | activity change, negative = cytotoxicity [4] -5.5% [at 6.97 µM] | cytotoxicity increase [5] 3.53% [at 6.97 µM] | activity change, negative = cytotoxicity [6] -1.69% [at 8.39 µM] | viability change, negative = cytotoxic [7] 7.44% [at 8.39 µM] | outcome [19] | activity change, negative = inhibition [9] 0.504% [at 8.39 µM] | activity change, negative = cytotoxicity [10] 0.53% [at 8.39 µM] | viability change, negative = cytotoxic [16] -0.379% [at 8.39 µM] | viability change, negative = cytotoxic [11] -1.09% [at 8.39 µM] | activity change [12] 1.04% [at 8.39 µM] | activity change, negative = inhibition [13] 29.2% [at 8.39 µM] | activation [14] 4.52% [at 8.39 µM] | activity, negative = inhibition [17] 15.3% [at 8.39 µM] | activity change, negative = cytotoxicity [18] 0.387% [at 8.39 µM] | activity change, negative = cytotoxicity [15] 2.48% [at 8.39 µM]

CO[Si](CCCn1c(=O)n(CCC[Si](OC)(OC)OC)c(=O)n(CCC[Si](OC)(OC)OC)c1=O)(OC)OC
inactive: Potency [1] | Potency [2] | Potency [3] | Potency [4] | Potency [5] | outcome [6] | outcome [7] | Potency [9] | outcome [10] | outcome [16] | outcome [11] | outcome [12] | Potency [13] | outcome [18]

CC1=NN(c2ccc(S(=O)(=O)O)cc2)C(=O)C1
inactive: Potency [1] | Potency [2] | Potency [3] | Potency [4] | Potency [5] | outcome [6] | outcome [7] | Potency [9] | outcome [10] | outcome [16] | outcome [11] | outcome [12] | Potency [13] | outcome [18] | outcome [15]

OCCN1CCOCC1
inactive: Potency [1] | Potency [2] | Potency [3] | Potency [4] | Potency [5] | outcome [6] | outcome [7] | outcome [8] | Potency [9] | outcome [16] | outcome [11] | outcome [12] | Potency [13] | Potency [17] | outcome [18] | outcome [15]

C=C(C)[C@@H]1CC=C(C)C(=O)C1
inactive: Potency [1] | Potency [2] | Potency [3] | Potency [4] | Potency [5] | outcome [6] | outcome [7] | Potency [9] | outcome [10] | outcome [16] | outcome [11] | outcome [12] | Potency [13] | outcome [18] | outcome [15]

NCCOCCN
inactive: Potency [1] | Potency [2] | Potency [3] | Potency [4] | Potency [5] | outcome [6] | outcome [7] | outcome [8] | outcome [16] | outcome [11] | outcome [12] | Potency [13] | outcome [18] | outcome [15]
